Inconclusive results are not listed. Activity calls are given as the source filed them. Calls follow the shape of the full dose curve.
Potency is read from the fitted curve at half-maximal effect.

The nature of this test: qHTS assay for small molecule agonists of the antioxidant response element (ARE) signaling pathway - cell viability counter screen (AID 743203). Also: nearly all actives have a fitted effect of over 55% in size. Conditions: ARE-bla HepG2 viability, CellTiter-Glo luminescence, 16 h; series mostly up to 73.3 µM. From the text:
National Center for Advancing Translational Sciences [NCATS]
NIH Chemical Genomics Center [NCGC]
U.S. Environmental Protection Agency [EPA]
National Institutes of Environmental Health Sciences [NIEHS]
National Toxicology Program [NTP]
U.S. Food and Drug Administration [FDA]
Oxidative stress has been implicated in the pathogenesis of a variety of diseases ranging from cancer to neurodegeneration. The antioxidant response element (ARE) signaling pathway plays an important role in the amelioration of oxidative stress. The CellSensor ARE-bla HepG2 cell line (Invitrogen) can be used for analyzing the Nrf2/antioxidant response signaling pathway. Nrf2 (NF-E2-related factor 2) and Nrf1 are transcription factors that bind to AREs and activate these genes. The CellSensor ARE-bla Hep G2 cell line contains a beta-lactamase reporter gene under control of the Antioxidant Response Element (ARE) stably integrated into HepG2 cells. The activation of the report gene under culture conditions can be detected by fluorescence intensity. This cell line has been used to screen the Tox21 10K compound library to identify agonists that induce oxidative stress. The cytotoxicity of the Tox21 compound library against the ARE-bla cell line was tested in parallel by measuring the cell viability using CellTiter-Glo assay (Promega, Madison, WI) in the same wells.
Tox21 Assay Protocol Summary:
ARE-bla HepG2 cells were dispensed at 2,000 cells/5 ul/well in 1536-well white wall/solid bottom plates using a Multidrop Combi (ThermoFisher Scientific, Waltham, MA) dispenser. After the assay plates were incubated at 37C/5% CO2 for 5 hrs, 23 nL of compounds dissolved in DMSO, positive controls or DMSO only was transferred to the assay plate by a pintool work station (Kalypsys, San Diego, CA). The plates were incubated at 37C/5% CO2 for 16 hrs, followed by addition of 4 ul/well of CellTiter-Glo reagent into the assay plates using a Flying Reagent Dispenser (Aurora Discovery, San Diego, CA). After 30 min incubation at room temperature, the luminescence intensity in the assay plates was measured using a ViewLux (PerkinElmer, Shelton, CT) plate reader.
As to `CN1CCN(CCCN2c3ccccc3Sc3ccc(Cl)cc32)CC1`, the Potency was 29.8 µM (active). In the case of `SC1CCCCC1` it was “inactive”. Regarding `CCCOC(=O)c1ccc(O)cc1`, the Potency entry was “inactive”. Take `O=C1CCC/C=C\CCCCCCCCCC1`: the Potency entry was “inactive”. In the case of `Cc1cc(Br)ccc1NC(=O)CCl` it was 54.5 µM (active). The value for `CN(C[C@@H](CC[N+]12CCC(C3CCCCC3)(CC1)CC2)c1ccc(Cl)c(Cl)c1)C(=O)c1cc(C(F)(F)F)cc(C(F)(F)F)c1` was 30.6 µM (active); that for `O=C1OC(O)C(C(Cl)Cl)=C1Cl` (stereo not given) was “inactive”; that for `Cc1ccc(Cl)c(N)c1Cl` was “inactive”. The value for `O=C(CCCCCCCCc1cccnc1)N1CCC(C=C(c2ccccc2)c2ccccc2)CC1` was 15.4 µM (active); that for `COc1cc(/C=C/C(=O)CC(=O)/C=C/c2ccc(O)c(OC)c2)ccc1O` was 54.8 µM (active); that for `CN1CC[C@H](c2c(O)cc(O)c3c(=O)cc(-c4ccccc4Cl)oc23)[C@H](O)C1` was “inactive”. Regarding `CCCCCCCCOC(=O)c1cc(O)c(O)c(O)c1`, the Potency was 54.5 µM (active). Take `Cc1cc(F)ccc1-c1cc(N2CC[C@@H](O)[C@H]2CO)ncc1N(C)C(=O)C(C)(C)c1cc(C(F)(F)F)cc(C(F)(F)F)c1`: the Potency is 21.4 µM (active).

Regarding `C=C1C(CCl)(CCl)C2(Cl)C(Cl)C(Cl)C1(Cl)C2(Cl)Cl` (stereo not given), the Potency is 60.4 µM (active). `CCCCCCCCCCCCN1CCCC1=O`: the Potency is 61.1 µM (active). On to `Cc1ccc2nc(-c3ccc(N)cc3)sc2c1S(=O)(=O)O`, for which the Potency result was “inactive”. Turning to `N#Cc1nc(Cl)c(Cl)c(Cl)c1Cl`, the Potency was 6.11 µM (active). The value for `O=C1OC(=O)c2cc(-c3ccc4c(c3)C(=O)OC4=O)ccc21` was “inactive”. For `CN(C)CCOc1ccc(/C(=C(/CCCl)c2ccccc2)c2ccccc2)cc1`, the Potency was 16.1 µM (active). Take `CCSCC`: the Potency entry was “inactive”. Turning to `C[C@H]1O[C@@H](O[C@H]2CC[C@@]3(C)[C@H](CC[C@@H]4[C@@H]3C[C@@H](O)[C@]3(C)[C@@H](C5=CC(=O)OC5)CC[C@]43O)C2)C[C@H](O)[C@@H]1O[C@H]1C[C@H](O)[C@H](O[C@H]2C[C@H](O)[C@H](O[C@@H]3O[C@H](CO)[C@@H](O)[C@H](O)[C@H]3O)[C@@H](C)O2)[C@@H](C)O1`, the Potency was 0.075 µM (active). The value for `CN[C@H]1CC[C@@H](c2ccc(Cl)c(Cl)c2)c2ccc(S(N)(=O)=O)cc21` was 24.3 µM (active); that for `CCC(C)(C)c1ccc(CC(C)CN2C[C@@H](C)O[C@@H](C)C2)cc1` (stereo not given in full) was “inactive”; that for `COc1cccc(-c2ccc(/C=C\CN3CCCCCC3)cc2Cl)c1` was 54.2 µM (active). In the case of `CC(C)c1ccc2sc3ccccc3c(=O)c2c1` it was “inactive”; in that of `Clc1nc(C(Cl)(Cl)Cl)c(Cl)c(Cl)c1Cl`, 30.6 µM (active).

Take `O=C(CCN1CCC(c2ccccc2)C1)c1ccc2c(c1)OCCO2` (stereo not given): the Potency entry was “inactive”. As to `CCCCCCCCCCCCCCCCCCNC(=O)OC1CCN(C(=O)OC[C@H](COC(=O)N(Cc2cccc[n+]2CC)C(=O)c2ccccc2OC)OC)CC1`, the Potency is 26.6 µM (active). As to `O=C1CCCCCCCCCCCCCC1`, the Potency entry is “inactive”. In the case of `CCCCCN=C(N)N/N=C/c1c[nH]c2ccc(OC)cc12` it was 10.6 µM (active); in that of `COc1c(Br)cc(Br)c(C)c1Br`, “inactive”. The value for `CN1CCN(CCCN2c3ccccc3Sc3ccc(C(F)(F)F)cc32)CC1` was 15 µM (active); that for `CC(Cc1ccc(O)c(O)c1)C(C)Cc1ccc(O)c(O)c1` (stereo not given) was 61.1 µM (active); that for `c1ccc2cc3c4ccccc4c4ccccc4c3cc2c1` was “inactive”. The value for `CN(C/C=C/c1ccccc1)Cc1cccc2ccccc12` was “inactive”. Turning to `CN1CCN(c2ccccc2/C=C2\SCCN(c3ccc(Cl)c(Cl)c3)C2=O)CC1`, the Potency is 24.3 µM (active). `CCCCCCCCCCCCCCCCC(C(=O)O)C(O)(CC(=O)O)C(=O)O` (stereo not given): the Potency was 21.1 µM (active). The value for `NCc1cccc(C2CCN(C(=O)c3ccc(C#Cc4ccccc4F)o3)CC2)c1` was 48.6 µM (active); that for `S=C1NC=NC2N=CNC12` (stereo not given) was 8.63 µM (active). As to `O=C(N[C@H](CO)[C@H](O)c1ccc([N+](=O)[O-])cc1)C(Cl)Cl`, the Potency result is “inactive”.

Source of the values: PubChem BioAssay (Tox21).
